The supplement of paper PMC9694430

Columns and labels:
Assay in all cases: thermal shift delta Tm vs DMSO control; higher = stronger stabilization (binding)
Details in all cases: 12.5 µM; protein concentration 2 µM
[1] = tested on: LOC_OS01G57100-cb003
How it was run: (§1)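 Compounds dissolved in DMSO were added to purified rice kinase domain constructs, which had been expressed in E. coli, for differential scanning fluorimetry. Each well held 19.5 μl of 2 μM kinase in 100 mM potassium phosphate pH 7.5, 150 mM NaCl, 10% glycerol and 5 × SYPRO Orange. Fluorescence was followed from 25°C to 95°C at a rate of 0.05°C/s. Shifts in Boltzmann-fitted melting temperature are triplicate means relative to DMSO-only protein.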

[2] = tested on: LOC_OS01G60330-cb001
How it was run: as §1

[3] = tested on: LOC_OS01G60700-cb002
How it was run: as §1

[4] = tested on: LOC_OS01G67340-cb003
How it was run: as §1

[5] = tested on: LOC_OS01G70970-cb002
How it was run: as §1

[6] = tested on: LOC_OS02G07810-cb001
How it was run: as §1

[7] = tested on: LOC_OS02G08530-cb003
How it was run: as §1

[8] = tested on: LOC_OS02G14120-cb001
How it was run: as §1

[9] = tested on: LOC_OS02G17970-cb001
How it was run: as §1

[10] = tested on: LOC_OS02G45750-cb003
How it was run: as §1

[11] = tested on: LOC_OS02G54510-cb004
How it was run: as §1

[12] = tested on: LOC_OS03G04050-cb001
How it was run: as §1

[13] = tested on: LOC_OS03G12390-cb001
How it was run: as §1

[14] = tested on: LOC_OS03G27990-cb004
How it was run: as §1

[15] = tested on: LOC_OS03G50450-cb001
How it was run: as §1

[16] = tested on: LOC_OS03G50810-cb003
How it was run: as §1

[17] = tested on: LOC_OS04G35114-cb001
How it was run: as §1

[18] = tested on: T1, LOC_OS04G38480-cb003
T1 sequence (whole entry): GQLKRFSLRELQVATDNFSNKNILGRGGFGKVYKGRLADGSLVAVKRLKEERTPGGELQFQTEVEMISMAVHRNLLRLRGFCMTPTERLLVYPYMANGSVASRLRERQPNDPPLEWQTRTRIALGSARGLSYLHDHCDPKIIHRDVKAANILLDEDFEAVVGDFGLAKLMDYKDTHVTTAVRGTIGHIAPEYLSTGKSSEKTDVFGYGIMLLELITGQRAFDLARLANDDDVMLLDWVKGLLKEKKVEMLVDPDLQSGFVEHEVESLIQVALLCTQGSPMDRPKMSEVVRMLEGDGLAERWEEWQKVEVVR
How it was run: as §1

[19] = tested on: T2, LOC_OS04G41100-cb001
T2 sequence (whole entry): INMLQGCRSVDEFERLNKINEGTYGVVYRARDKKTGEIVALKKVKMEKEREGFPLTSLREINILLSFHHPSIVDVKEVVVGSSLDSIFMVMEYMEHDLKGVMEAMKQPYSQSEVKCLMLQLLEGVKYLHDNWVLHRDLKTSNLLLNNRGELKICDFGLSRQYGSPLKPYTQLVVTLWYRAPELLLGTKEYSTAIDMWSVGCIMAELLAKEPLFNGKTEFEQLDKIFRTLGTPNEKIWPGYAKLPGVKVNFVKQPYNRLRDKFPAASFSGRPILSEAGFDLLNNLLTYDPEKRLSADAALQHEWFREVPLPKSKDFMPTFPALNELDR
How it was run: as §1

[20] = tested on: LOC_OS01G63280-cb003
How it was run: as §1

Row | SMILES | thermal shift delta Tm [1] [°C] | thermal shift delta Tm [2] [°C] | thermal shift delta Tm [3] [°C] | thermal shift delta Tm [4] [°C] | thermal shift delta Tm [5] [°C] | thermal shift delta Tm [6] [°C] | thermal shift delta Tm [7] [°C] | thermal shift delta Tm [8] [°C] | thermal shift delta Tm [9] [°C] | thermal shift delta Tm [10] [°C] | thermal shift delta Tm [11] [°C] | thermal shift delta Tm [12] [°C] | thermal shift delta Tm [13] [°C] | thermal shift delta Tm [14] [°C] | thermal shift delta Tm [15] [°C] | thermal shift delta Tm [16] [°C] | thermal shift delta Tm [17] [°C] | thermal shift delta Tm [18] [°C] | thermal shift delta Tm [19] [°C] | thermal shift delta Tm [20] [°C]
1 | FC(F)(F)c1ccc(Nc2nc3ccc(Oc4ccnc(-c5ncc(C(F)(F)F)[nH]5)c4)cc3[nH]2)cc1 [Raf265 derivative] | 1.09 | 1.86 | -0.31 | 0.26 | 1.67 | 2.01 | 0.35 | 0.25 | 2.16 | 1.97 | 0.28 | 0.92 | 1.89 | 0.72 | 1.24 | 1.68 | 0.2 | 2.16 | 1.09 | –
2 | Cc1nc2c(-c3cnc(N)nc3)nc(N3CCOCC3)nc2n1C(C)C | 1.43 | 0.31 | 1.66 | 0.22 | – | 1.23 | 1.18 | 0.05 | 2.41 | 0.88 | 0.46 | 0.51 | 0.59 | 0.15 | 0.73 | 0.44 | 1.59 | – | – | 0.78
3 | COc1cc2ncnc(Sc3nnc(C)s3)c2cc1OC | 0.73 | 0.26 | 0.74 | 0.41 | -0.08 | -0.06 | 0.96 | 2.55 | -0.07 | 2.63 | 0.34 | 0.71 | -0.23 | 0.56 | 0.5 | 0.54 | 2.86 | 0.54 | 0.9 | -0.21
4 | Cn1sc(=O)n(Cc2ccccc2)c1=O | 3.29 | -0.15 | 2.66 | -1.31 | – | 2.24 | -1.23 | -0.52 | 1.81 | -1.04 | -2 | -0.78 | -3.39 | -9.72 | -0.11 | -3.78 | 0.63 | 1.35 | 0.43 | 1.02
5 | CC(C)c1ccc2oc3nc(N)c(C(=O)O)cc3c(=O)c2c1 [Amlexanox] | 1.39 | 3.07 | 0.37 | 0.99 | 4.3 | 0.24 | 1.49 | 0.32 | -0.09 | 4.41 | 0.56 | 0.67 | 0.45 | 1.73 | 1.46 | 0.21 | 2.71 | 1.28 | 0.49 | 0.05
6 | CONC(=O)c1ccccc1Nc1cc(Nc2cc(C)nn2C(C)C)ncc1Cl | 0.63 | 0.07 | 0.19 | 0.98 | 1.15 | -0.17 | 1.79 | 3.22 | 0.4 | 1.44 | 0.08 | 0.47 | 1.86 | 0.55 | 0.47 | 1.12 | 0.79 | 2.41 | 0.42 | 0.5
7 | Cc1cc(O)c2c(c1)C(=O)c1cccc(O)c1C2=O [Chrysophanic Acid] | 5.05 | 0.02 | 0.52 | – | -3.4 | 0.6 | -0.63 | -2.71 | 1.94 | 0.14 | -1.28 | -0.08 | -1.54 | 0.02 | 0.03 | -0.82 | 0.09 | -1.19 | 0.06 | –
8 | N#Cc1c(O)c2c(-c3ccc(-c4ccccc4O)cc3)csc2[nH]c1=O | 3.04 | 1.32 | 1.46 | 0.95 | 0.52 | 1.91 | 1.2 | 0.5 | 1.96 | 1.29 | 0.51 | 0.84 | 0.75 | 0.45 | 0.66 | 0.88 | 0.58 | 1.99 | 0.62 | 0.82
9 | CC(=O)O/N=C1/C(c2c(O)[nH]c3cc(Br)ccc23)=Nc2ccccc21 [BIO-acetoxime] | -10.7 | 0.36 | -0.6 | -1.03 | -1.11 | – | 2.87 | -2.97 | – | 9.18 | 2.31 | 1.28 | -0.22 | 0.36 | -0.71 | 5.4 | 5.86 | -0.03 | 0.88 | 0.15
10 | COc1cc2/c(=N/c3ccc(Br)cc3F)nc[nH]c2cc1OCC1CCN(C)CC1 [Vandetanib (ZD6474)] | 0.28 | 0.67 | 1.17 | 1.64 | 0.33 | 0.65 | 2.65 | 10.4 | 0.76 | 3.64 | 0.98 | 0.67 | 2.45 | 2.29 | 1.05 | 2.26 | 8.6 | 3.76 | 0.73 | 0.47
11 | Cc1cc2c(F)c(Oc3ncnn4cc(OC[C@@H](C)OC(=O)[C@H](C)N)c(C)c34)ccc2[nH]1 | 2.01 | 2.03 | 1.53 | 0.06 | 0.49 | 0.41 | 0.78 | 0.99 | 0.23 | 1.3 | -0.11 | 0.25 | -0.23 | 1.72 | -0.29 | 0.18 | 5.17 | 0.59 | 0.68 | 0.53
12 | O=C(NC(NC(=S)Nc1ccc(F)c([N+](=O)[O-])c1)C(Cl)(Cl)Cl)C(c1ccccc1)c1ccccc1 (stereo not given) | 4.28 | 8.97 | 3.48 | 0.17 | 1.86 | 3.38 | 2.71 | 2.37 | 3.46 | 0.8 | 1.3 | 1.21 | 1.23 | 0.49 | 0.84 | 1.45 | 1.31 | 3.23 | 0.88 | –
